# According to PubChem BioAssay AID1159580 (chemical genetic matrix, 2015):
# Out of some 5,500 compounds screened, about 2,000 (36%) were called active. About 18% were inconclusive and are not listed. This is one part of the list. Values without a mark were called inactive. Cut-off read from the data, not from the text of the source: active = normalized growth mostly below about 0.91 (no sharp cut-off); inconclusive = no clear call, values can overlap the other calls; inactive = mostly above about 0.92.
# Experiment: chemical genetic growth profiling, strain panel (AID 1159580);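 note: tested at 20 µM; growth read once vehicle control cultures reached saturation at 30 °C; 1 = growth at the plate median or of vehicle wells; lower values mean less growth of the strain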
# Conditions: growth OD
compound,measurement,setting,value
CC(C)=CCCC1(C)C=Cc2c(O)c3c(c(CC=C(C)C)c2O1)OC12C(=CC4CC1C(C)(C)OC2(C/C=C(/C)C(=O)O)C4=O)C3=O (stereo not drawn),normalized growth,"S. cerevisiae deletion strains, locus YJL187C, strain SWE1, active compounds read low",0.851 (active)
same,normalized growth,"S. cerevisiae deletion strains, locus YJR043C, strain POL32, active compounds read low",0.821 (active)
same,normalized growth,"S. cerevisiae deletion strains, locus YJR066W, strain TOR1, active compounds read low",0.825
same,normalized growth,"S. cerevisiae deletion strains, locus YKL009W, strain mrt4, active compounds read low",0.965
same,normalized growth,"S. cerevisiae deletion strains, locus YKL068W, active compounds read low",0.943
same,normalized growth,"S. cerevisiae deletion strains, locus YKL085W, strain MDH1 (second series), active compounds read low",0.925 (active)
same,normalized growth,"S. cerevisiae deletion strains, locus YKL085W, strain MDH1, active compounds read low",0.925 (active)
same,normalized growth,"S. cerevisiae deletion strains, locus YKL160W, strain elf1, active compounds read low",0.842 (active)
same,normalized growth,"S. cerevisiae deletion strains, locus YKR001C, strain vps1, active compounds read low",0.628 (active)
same,normalized growth,"S. cerevisiae deletion strains, locus YKR026C, strain gcn3, active compounds read low",0.973
same,normalized growth,"S. cerevisiae deletion strains, locus YKR091W, strain srl3, active compounds read low",0.96
same,normalized growth,"S. cerevisiae deletion strains, locus YLL001W, strain dnm1, active compounds read low",0.881 (active)
same,normalized growth,"S. cerevisiae deletion strains, locus YLL026W, active compounds read low",0.888 (active)
same,normalized growth,"S. cerevisiae deletion strains, locus YLL041C, strain sdh2, active compounds read low",0.958
same,normalized growth,"S. cerevisiae deletion strains, locus YLR027C, strain aat2, active compounds read low",0.827 (active)
same,normalized growth,"S. cerevisiae deletion strains, locus YLR039C, strain RIC1, active compounds read low",0.873
same,normalized growth,"S. cerevisiae deletion strains, locus YLR058C, strain SHM2, active compounds read low",0.884 (active)
same,normalized growth,"S. cerevisiae deletion strains, locus YLR102C, strain apc9, active compounds read low",0.97
same,normalized growth,"S. cerevisiae deletion strains, locus YLR113W, strain HOG1, active compounds read low",0.685 (active)
same,normalized growth,"S. cerevisiae deletion strains, locus YLR221C, strain rsa3, active compounds read low",0.871 (active)
same,normalized growth,"S. cerevisiae deletion strains, locus YLR258W, strain gsy2, active compounds read low",0.861 (active)
same,normalized growth,"S. cerevisiae deletion strains, locus YLR262C, strain YPT6 (second series), active compounds read low",0.685 (active)
same,normalized growth,"S. cerevisiae deletion strains, locus YLR262C, strain YPT6, active compounds read low",0.783
same,normalized growth,"S. cerevisiae deletion strains, locus YLR268W, strain sec22, active compounds read low",0.84 (active)
same,normalized growth,"S. cerevisiae deletion strains, locus YLR320W, strain mms22, active compounds read low",0.732 (active)
same,normalized growth,"S. cerevisiae deletion strains, locus YLR330W, strain CHS5, active compounds read low",0.756 (active)
same,normalized growth,"S. cerevisiae deletion strains, locus YLR342W, strain FKS1 (second series), active compounds read low",0.703 (active)
same,normalized growth,"S. cerevisiae deletion strains, locus YLR342W, strain FKS1, active compounds read low",0.854 (active)
same,normalized growth,"S. cerevisiae deletion strains, locus YLR357W, strain rsc2, active compounds read low",1.02
same,normalized growth,"S. cerevisiae deletion strains, locus YLR370C, strain arc18, active compounds read low",0.984
same,normalized growth,"S. cerevisiae deletion strains, locus YLR371W, strain rom2, active compounds read low",0.955
same,normalized growth,"S. cerevisiae deletion strains, locus YLR384C, strain iki3, active compounds read low",0.989
same,normalized growth,"S. cerevisiae deletion strains, locus YLR418C, strain cdc73, active compounds read low",0.487 (active)
same,normalized growth,"S. cerevisiae deletion strains, locus YML016C, strain PPZ1, active compounds read low",0.963
same,normalized growth,"S. cerevisiae deletion strains, locus YML032C, strain rad52, active compounds read low",0.879 (active)
same,normalized growth,"S. cerevisiae deletion strains, locus YML120C, strain ndi1, active compounds read low",0.855 (active)
same,normalized growth,"S. cerevisiae deletion strains, locus YML124C, strain tub3, active compounds read low",0.979
same,normalized growth,"S. cerevisiae deletion strains, locus YMR058W, strain fet3, active compounds read low",0.507 (active)
same,normalized growth,"S. cerevisiae deletion strains, locus YMR078C, strain ctf18, active compounds read low",0.98
same,normalized growth,"S. cerevisiae deletion strains, locus YMR125W, strain sto1, active compounds read low",0.938
same,normalized growth,"S. cerevisiae deletion strains, locus YMR129W, active compounds read low",0.951
same,normalized growth,"S. cerevisiae deletion strains, locus YMR205C, strain PFK2, active compounds read low",0.623 (active)
same,normalized growth,"S. cerevisiae deletion strains, locus YMR223W, strain ubp8, active compounds read low",0.853 (active)
same,normalized growth,"S. cerevisiae deletion strains, locus YMR231W, strain pep5, active compounds read low",0.911 (active)
same,normalized growth,"S. cerevisiae deletion strains, locus YMR263W, strain SAP30, active compounds read low",0.947
same,normalized growth,"S. cerevisiae deletion strains, locus YMR307W, strain GAS1, active compounds read low",0.571 (active)
same,normalized growth,"S. cerevisiae deletion strains, locus YNL067W, strain RPL9B, active compounds read low",0.93
same,normalized growth,"S. cerevisiae deletion strains, locus YNL071W, strain lat1, active compounds read low",0.324 (active)
same,normalized growth,"S. cerevisiae deletion strains, locus YNL153C, strain GIM3, active compounds read low",0.923
same,normalized growth,"S. cerevisiae deletion strains, locus YNL183C, strain NPR1, active compounds read low",0.8 (active)
same,normalized growth,"S. cerevisiae deletion strains, locus YNL209W, strain ssb2, active compounds read low",0.76 (active)
same,normalized growth,"S. cerevisiae deletion strains, locus YNL233W, strain BNI4, active compounds read low",0.772 (active)
same,normalized growth,"S. cerevisiae deletion strains, locus YNL248C, strain rpa49, active compounds read low",0.976
same,normalized growth,"S. cerevisiae deletion strains, locus YNL250W, strain rad50, active compounds read low",0.952
same,normalized growth,"S. cerevisiae deletion strains, locus YNL271C, strain bni1, active compounds read low",0.981
same,normalized growth,"S. cerevisiae deletion strains, locus YNL298W, strain CLA4, active compounds read low",0.976
same,normalized growth,"S. cerevisiae deletion strains, locus YNL307C, strain MCK1, active compounds read low",0.382 (active)
same,normalized growth,"S. cerevisiae deletion strains, locus YNL322C, strain KRE1 (second series), active compounds read low",0.964
same,normalized growth,"S. cerevisiae deletion strains, locus YNR049C, strain mso1, active compounds read low",0.978
same,normalized growth,"S. cerevisiae deletion strains, locus YNR052C, strain pop2, active compounds read low",0.928
same,normalized growth,"S. cerevisiae deletion strains, locus YOL012C, strain htz1",0.349
same,normalized growth,"S. cerevisiae deletion strains, locus YOL147C, strain pex11, active compounds read low",0.929 (active)
same,normalized growth,"S. cerevisiae deletion strains, locus YOR001W, strain rrp6, active compounds read low",0.918
same,normalized growth,"S. cerevisiae deletion strains, locus YOR061W, strain CKA2, active compounds read low",0.785 (active)
same,normalized growth,"S. cerevisiae deletion strains, locus YOR069W, strain VPS5, active compounds read low",0.975
same,normalized growth,"S. cerevisiae deletion strains, locus YOR070C, strain gyp1, active compounds read low",0.796 (active)
same,normalized growth,"S. cerevisiae deletion strains, locus YOR080W, strain dia2, active compounds read low",0.982
same,normalized growth,"S. cerevisiae deletion strains, locus YOR083W, strain WHI5, active compounds read low",0.842 (active)
same,normalized growth,"S. cerevisiae deletion strains, locus YOR106W, strain vam3, active compounds read low",0.662 (active)
same,normalized growth,"S. cerevisiae deletion strains, locus YOR136W, strain idh2, active compounds read low",0.958
same,normalized growth,"S. cerevisiae deletion strains, locus YOR144C, strain elg1, active compounds read low",0.946
same,normalized growth,"S. cerevisiae deletion strains, locus YOR184W, strain ser1, active compounds read low",0.64 (active)
same,normalized growth,"S. cerevisiae deletion strains, locus YOR231W, strain MKK1, active compounds read low",0.884
same,normalized growth,"S. cerevisiae deletion strains, locus YOR265W, strain rbl2, active compounds read low",0.886 (active)
same,normalized growth,"S. cerevisiae deletion strains, locus YOR270C, strain vph1, active compounds read low",0.632 (active)
same,normalized growth,"S. cerevisiae deletion strains, locus YOR290C, strain snf2, active compounds read low",0.836 (active)
same,normalized growth,"S. cerevisiae deletion strains, locus YOR316C, strain cot1, active compounds read low",0.97
same,normalized growth,"S. cerevisiae deletion strains, locus YPL051W, strain arl3, active compounds read low",0.764 (active)
same,normalized growth,"S. cerevisiae deletion strains, locus YPL078C, strain atp4, active compounds read low",0.885 (active)
same,normalized growth,"S. cerevisiae deletion strains, locus YPL106C, strain sse1, active compounds read low",1.01
same,normalized growth,"S. cerevisiae deletion strains, locus YPL240C, strain hsp82, active compounds read low",0.908 (active)
same,normalized growth,"S. cerevisiae deletion strains, locus YPL256C, strain CLN2, active compounds read low",0.816 (active)
same,normalized growth,"S. cerevisiae deletion strains, locus YPR119W, strain clb2, active compounds read low",0.988
same,normalized growth,"S. cerevisiae deletion strains, locus YPR141C, strain kar3, active compounds read low",0.982
same,normalized growth,"S. cerevisiae deletion strains, locus YPR163C, strain tif3, active compounds read low",0.9 (active)
same,normalized growth,"S. cerevisiae deletion strains, locus YPR167C, strain met16, active compounds read low",0.91 (active)
same,normalized growth,"S. cerevisiae deletion strains, strain wtn01, active compounds read low",0.868 (active)
same,normalized growth,"S. cerevisiae strains, strain wild type, active compounds read low",0.78 (active)
